In PubChem BioAssay AID372 (MTDP, 2006):
Several values for one entry are separate records, joined by “and”; a condition that tells them apart may be missing. Identical values can stand only once. Among all 100,000 compounds or so, about 770 (0.77%) were called active. For the sample, actives were picked, then their nearest neighbours and some compounds at random. Values without a mark were called inactive. No stated cut-off is given here; in the data, active means inhibition above about 50%; inactive means the rest.

Molecular target: Gag-Pol polyprotein (Human immunodeficiency virus type 1 group M subtype B (isolate HXB2)) (UniProt P04585)
Experiment: RNase H inhibition, HIV 1 Gag Pol polyprotein, FRET biochemical assay, screening (AID 372)
Settings: HIV-1 RT RNase H, FRET RNA/DNA substrate fluorescence; at 10 µM; stronger effect = higher value

Structure (SMILES) | inhibition
Cc1ccc2c(c1)C1C=CCC1C(C(=O)O)N2 (stereo not given) | 27%
Cc1ccc(NC(=O)/C=C/c2ccc(Cl)cc2)cc1 | 8%
COc1ccc(/C=C/C(=O)N2c3ccc(C)cc3-c3c(ssc3=S)C2(C)C)cc1 | 20%
c1ccc(CNc2nc(-c3ccccc3)[n+](-c3ccccc3)s2)cc1 | 52% (active)
O=C(/C=C/c1ccco1)Nc1nc(-c2ccc(Br)cc2)cs1 | 15%
COC(=O)C1=C(C)NC(=S)NC1c1cc(Br)ccc1OCc1ccccc1 (stereo not given) | 11%
O=[N+]([O-])c1cc([N+](=O)[O-])c(N2CCN(c3ccccc3Cl)CC2)cc1Nc1ccc(Br)cc1 | 5%
CCC(=O)Nc1ccc(NC(=S)NC(=O)c2ccco2)cc1 | 0%
Cc1ccccc1OCCOc1ccc(/C=c2\sc3nc4ccccc4n3c2=O)cc1 | 5%
COc1cc(NC(=O)c2cc(Cl)ccc2OC)ccc1NC(=O)c1cc2ccccc2o1 | 55% (active)
COc1cc(/C=C(\C#N)C(N)=S)ccc1OCc1ccccc1 | 10%
Cc1ccc(C(=O)N2CCc3ccccc32)cc1[N+](=O)[O-] | 5%
COc1ccc(C(=O)Nc2ccc(NC(C)=O)cc2)cc1[N+](=O)[O-] | 5%
O=C(N=Nc1c(O)n(CN2CCCCCC2)c2ccc(Br)cc12)c1cccnc1 | 5%
Cc1cc(C(=O)Nc2ccc(S(=O)(=O)Nc3nccs3)cc2)ccc1[N+](=O)[O-] | 6%
C=CCN1C(=O)/C(=C2\SC(=S)N(Cc3ccccc3)C2=O)c2ccccc21 | 33%
COc1ccc(C(=O)Nc2ccc3oc(-c4ccc(OC)c(Cl)c4)nc3c2)cc1Cl | 30%
Cn1c(-c2ccccn2)nc2ccccc21 | 2%
COc1ccc2c(c1)N(C(=O)c1ccc(C(C)(C)C)cc1)C(C)(C)c1ssc(=S)c1-2 | 15%
COc1ccc(C(NC(=O)c2ccco2)c2ccc(OC)c(OC)c2)cc1 (stereo not given) | 23%

Structure (SMILES) | inhibition
Cc1cc(=O)[nH]c(SCC(=O)c2ccc(Br)cc2)n1 | 4% and 9%
COc1ccc(S(=O)(=O)N(CC(=O)NCc2ccccc2)Cc2ccccc2)cc1 | 10%
O=C(Nc1ccc(F)cc1)c1sc2cc(Cl)ccc2c1Cl | 6%
O=C(CSc1nc2ccc(N3C(=O)c4ccccc4C3=O)cc2s1)c1ccc(Cl)cc1 | 56% (active)
O=C(Nc1ccc(F)cc1)Nc1nnc(-c2ccccc2SCc2ccccc2)s1 | 25%
O=C(/C=C/c1ccco1)Nc1ccc(C(=O)Nc2cccc(-c3nc4ccccc4o3)c2)cc1 | 55% (active)
CCOC(=O)N(Cc1ccccc1)C(C(=O)O)C(C(=O)O)N(Cc1ccccc1)C(=O)OCC (stereo not given) | 0%
Cc1cc(=O)oc2cc(OCC(=O)c3ccc(Cl)cc3)ccc12 | 19%
O=C1NC(=S)N(c2ccccc2)C(=O)/C1=C\C=C\c1ccccc1[N+](=O)[O-] | 16%
COc1cc(NC(=O)c2ccc(Cl)c([N+](=O)[O-])c2)ccc1NC(=O)c1ccco1 | 5%
Cc1ccc(-n2nc3cc(C)c(NC(=O)c4ccccc4Br)cc3n2)cc1 | 4%
CC(=O)Oc1ccc(-c2cccc(C(=O)OC(C)C)c2)cc1 | 9%
COc1cc(C(=O)Nc2ccc(/C=C/C(=O)c3ccccc3)cc2)cc(OC)c1OC | 63% (active)
Oc1ccc(/C=N/N=C/c2ccc(O)c(O)c2)cc1O | 69% (active)
CN1C(=O)/C(=C/c2ccc(O)c(O)c2)SC1=S | 83% (active)
CN=C(Nc1ccc2c(c1)OCO2)SC1CC(=O)N(c2ccc(Cl)cc2)C1=O (stereo not given) | 12%
CCOCCOC(=O)C1=C(C)NC2=C(C(=O)CCC2)C1c1ccc(CC)cc1 (stereo not given) | 12%
O=C(O)c1ccc(N/N=C/c2ccccc2C(F)(F)F)cc1 | 6%
C=CCc1cccc2cc(C(=O)Nc3ccc(C)c(Cl)c3)c(=O)oc12 | 0%
Cc1cccc(C)c1NC(=O)c1ccc(-c2ccc(Cl)cc2Cl)o1 | 28%

Structure (SMILES) | inhibition
CCOC(=O)Cc1csc(NC(=O)COc2c(C)cccc2C)n1 | 5%
CCOc1ccc(NC(=O)c2c(NC(=O)c3ccco3)sc3c2CCCC3)cc1 | 4%
CCOC(=O)C1=C(C)N=c2s/c(=C\c3ccc(OCc4cccc5ccccc45)c(OCC)c3)c(=O)n2C1c1ccc(OC)c(OC)c1 (stereo not given) | 0%
CC(=O)N1CCN(C2=NC(=O)/C(=C/c3ccc(O)cc3)S2)CC1 | 10%
C/C(=N\N1CCN(Cc2cccc3ccccc23)CC1)c1cccs1 | 19%
CC(C)C(NC(=O)CN(c1ccccc1F)S(C)(=O)=O)C(C)C | 11%
O=C(COc1ccccc1[N+](=O)[O-])Nc1ccc2oc(-c3cc(Br)ccc3Cl)nc2c1 | 49%
CCOP(=O)(CN1CCN(CP(=O)(OCC)OCC)CC1)OCC | 2%
Cc1ccc(S(=O)(=O)NC(=O)OC(c2ccccc2)C(F)(F)F)cc1 (stereo not given) | 0%
O=C(NC(=S)Nc1ccc(-c2nc3ccccc3s2)cc1)c1cccc(F)c1 | 34%
CCc1c(C)sc(NC(=O)C2CCCCC2C(=O)O)c1C(N)=O (stereo not given) | 48%
CCOc1cccc(C(=O)NC(=S)Nc2ccc(-c3nc4cc(CC)ccc4o3)cc2)c1 | 5%
O=C(Nc1ccc2oc(-c3cccc(F)c3)nc2c1)c1sc2ccccc2c1Cl | 52% (active)
Cc1ccc(S(=O)(=O)/N=C2/C=C(N3CCOCC3)C(=O)c3ccccc32)cc1 | 5%
COc1ccccc1S(=O)(=O)CC(SC#N)c1ccccc1 (stereo not given) | 4%
CCOc1ccc(N(CC(=O)Nc2ccc(C)c(C)c2)S(C)(=O)=O)cc1 | 4%
O=C(CSc1nc2ccc([N+](=O)[O-])cc2s1)c1ccc(Cl)cc1 | 11%
Oc1c(C=Nc2cccc3nsnc23)cc(Br)c2ccccc12 | 5%
O=C(N/N=C/c1ccc(O)c(O)c1)c1ccc([N+](=O)[O-])cc1 | 51% (active)
Cc1ccc(C(=O)Nc2ccc(Cc3ccncc3)cc2)cc1[N+](=O)[O-] | 5%
